In PubChem BioAssay AID431 (Sanford-Burnham Center for Chemical Genomics, 2006):
The campaign covered roughly 63,000 compounds. About 1,100 (1.7%) were called active.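 How the source made its calls: active means compounds whose percent cytotoxicity in the single-dose primary screen, scaled between solvent and toxic-drug controls, exceeds 50; inactive means the rest.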 The list comes from a sample in which actives are over-represented; it also holds similar structures and randomly drawn compounds. Results with a measured potency or affinity are listed apart.

Assay: cytotoxicity in KRAS-transformed pancreatic duct cells, primary screen, cell-based, fluorescence, HTS (AID 431);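 further: 0% = DMSO solvent wells and 100% = doxorubicin-treated wells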
Settings: HPDE-C7K KRASV12 cells, Alamar Blue viability, 48 h; at 10 µM; active compounds read high

Row | Compound | cytotoxicity
1 | Cc1cn([C@H]2C[C@H](N=[N+]=[N-])[C@@H](CO)O2)c(=O)[nH]c1=O | -5.9% (inactive)
2 | Cc1ccc(C(=O)C(C)OC(=O)C2CC(=O)N(C3CCCCC3)C2)cc1 (stereo unspecified) | -11.4% (inactive)
3 | O=C(CN1CCOCC1)NCc1ccccc1 | -11.4% (inactive)
4 | CCCCn1c(SCN2C(=O)c3ccccc3C2=O)nc2cc(S(N)(=O)=O)ccc21 | -14.9% (inactive)
5 | COc1ccc2c(c1)-c1nc(NC(=O)c3cccs3)sc1CC2 | 80.1% (active)
6 | CCN(C(C)=O)c1nnc(CSc2nc3ccccc3s2)s1 | 23.5% (inactive)
7 | O=C(Nc1ccc2oc(-c3cccnc3)nc2c1)c1cccnc1 | 3.2% (inactive)
8 | Cc1cccc(N(C)S(=O)(=O)c2cccc3nsnc23)c1 | 14.4% (inactive)
9 | NC1=NC(c2ccccc2Cl)n2c(nc3ccccc32)N1 (stereo unspecified) | 0.6% (inactive)
10 | c1cncc(Nc2nc(-c3cccnc3)cs2)c1 | 15% (inactive)
11 | CCOc1ccc2nc(NCCO)[nH]c2c1 | 4.8% (inactive)
12 | Cc1nc2c3c(-c4ccccc4)c(-c4ccccc4)oc3ncn2n1 | 1% (inactive)
13 | Cc1cc(NC(=O)NC(=O)c2cccc(OC(F)(F)C(F)F)c2)n[nH]1 | -3.6% (inactive)
14 | CC1CCc2cc(F)ccc2N1C(=O)CCC(=O)O (stereo unspecified) | -12.5% (inactive)
15 | O=C(CSc1nc(-c2ccc(F)cc2)cs1)NC(=O)NCc1ccco1 | 1% (inactive)
16 | CN(CC(=O)N1CCc2ccccc21)S(=O)(=O)c1ccc(Cl)cc1 | 1.1% (inactive)
17 | CCCc1nnc(NC(=O)c2cccc(OC)c2)s1 | -25.2% (inactive)
18 | COc1ccccc1C(=O)Nc1ccc(S(=O)(=O)Nc2cc(C)on2)cc1 | 3.1% (inactive)
19 | Cc1ccc(/C=c2\sc3nc(-c4ccccc4Br)nn3c2=O)o1 | 8.5% (inactive)
20 | O=C(O)c1[nH]c2ccc(Cl)cc2c1CC(=O)N1CCN(c2ccccc2)CC1 | 8% (inactive)
21 | c1ccc2c(c1)CCN2CCN1CCc2ccccc21 | 1.1% (inactive)
22 | NC(=O)c1c(NC(=O)Cc2cccs2)sc2c1CCC2 | -2.4% (inactive)
23 | Cc1ccc2c(c1)c1c3n2CC(=C2C(=O)OC(C)(C)OC2=O)NC3CCC1 (stereo unspecified) | 33.1% (inactive)
24 | OC(CN1CCN(c2cccc(C(F)(F)F)c2)CC1)c1c[nH]c2ccccc12 (stereo unspecified) | 30.5% (inactive)

Row | Compound | cytotoxicity
25 | CCN(CC)c1ccc2c(C)c(CN3CCOCC3)c(=O)oc2c1 | 26.6% (inactive)
26 | CCOC(=O)N1CCC(N2CCN(S(=O)(=O)CC)CC2)CC1 | 3.6% (inactive)
27 | CSc1nnc(-c2nnc(SC)n2-c2ccccc2)n1-c1ccccc1 | -8.3% (inactive)
28 | COc1ccc(CCCc2nnc(SCC(=O)Nc3nccs3)n2C)cc1C | -0.1% (inactive)
29 | Cc1cc(C(=O)COc2ncnc3sccc23)c(C)n1C1CC1 | -0.1% (inactive)
30 | COc1cccc(C2/C(=C(\O)c3ccc(OC)c(OC)c3)C(=O)C(=O)N2c2cc(C)on2)c1 (stereo unspecified) | 19.3% (inactive)
31 | Cc1ccc(C(=O)CSC2=C(C#N)C(c3ccco3)CC(=O)N2)c(C)c1 (stereo unspecified) | 5% (inactive)
32 | O=C(NC1CCCCC1)c1sc(=S)n2c1[nH]c(=O)c1ccccc12 | 77.2% (active)
33 | NC(=O)C1CCN(C(=O)CN(c2cccc(C(F)(F)F)c2)S(=O)(=O)c2ccccc2)CC1 | -1.4% (inactive)
34 | Cc1ccc(S(=O)(=O)C(C#N)c2nc3ccccc3nc2N2CCC(C)CC2)cc1 (stereo unspecified) | 30.1% (inactive)
35 | CC1=C(C(=O)N(C)Cc2ccccc2)C2(CCC(C)CC2)OC1=O (stereo unspecified) | 1.3% (inactive)
36 | Cc1c(C)c2cc(Cl)c(OCc3nn[nH]n3)cc2oc1=O | -12% (inactive)
37 | CC1(C)CC(=O)C2=C(C1)NC(SCC(=O)Nc1ccccc1)=C(C#N)C2c1ccco1 (stereo unspecified) | -6.1% (inactive)
38 | CCOC(=O)C1CCN(C(c2cccnc2)c2c(NC(=O)c3ccco3)sc(C)c2C)CC1 (stereo unspecified) | 82.5% (active)
39 | O=C(NCc1ccc2c(c1)OCO2)c1cnc2n(c1=O)CCS2 | 11.4% (inactive)
40 | COc1ccc(C2=NOC(C(=O)NCc3ccc(F)cc3)C2)cc1OC (stereo unspecified) | 58.9% (active)
41 | Cc1nn2c(N3CCOCC3)c3c(nc2c1-c1ccccc1)CCCC3 | 8.5% (inactive)
42 | O=C(O)c1ccccc1C(=O)c1cccs1 | -9.3% (inactive)
43 | Cc1noc(C)c1COC(=O)c1ccc2c(c1)OCCO2 | 4.7% (inactive)
44 | Cc1cccc(Cn2c(SCCN3CCCCC3)nc3c2c(=O)[nH]c(=O)n3C)c1 | -3.8% (inactive)
45 | N#C/C(=C\c1ccc(O)c(O)c1)S(=O)(=O)c1ccccc1 | 5.4% (inactive)
46 | CC(C)CCn1cnc2c(cnn2-c2ccc(F)cc2)c1=O | -10.9% (inactive)
47 | O=C(CC1Nc2ccccc2NC1=O)Nc1ccccc1 (stereo unspecified) | -3.2% (inactive)
48 | CC1C(=O)C(C)C(c2cccs2)NC1c1cccs1 (stereo unspecified) | -4.9% (inactive)

Row | Compound | cytotoxicity
49 | CCOC(=O)c1cc2c(=O)n3cccc(C)c3nc2n(C)c1=N | 58.1% (active)
50 | Cc1ccc(-c2cc(C(=O)N3CCOCC3)c3ccccc3n2)cc1 | 1.8% (inactive)
51 | Cc1ccc(C(=O)CC(C(=O)O)n2cccn2)cc1 (stereo unspecified) | -4.8% (inactive)
52 | c1nc(NCCN2CCOCC2)c2sc3nc(N4CCOCC4)c4c(c3c2n1)CCC4 | 18.4% (inactive)
53 | CCc1nc(C)ccc1OCC(=O)O | -10.4% (inactive)
54 | O=S(=O)(c1ccc2ccccc2c1)N(CC(O)CN1CCOCC1)c1ccccc1 (stereo unspecified) | -11.1% (inactive)
55 | Cc1csc(=N)n1CC(=O)N1CCc2ccccc21 | -5.1% (inactive)
56 | C=CCn1c(SCC(=O)NCc2ccco2)nc2sc3c(c2c1=O)CCCCC3 | 6% (inactive)
57 | O=C(OCN1C(=O)c2ccccc2C1=O)c1ccccc1 | 2.9% (inactive)
58 | COC(=O)C1=C(C)N(c2ccc(Cl)c(Cl)c2)C(=O)C1 | 79% (active)
59 | C#CCOC(=O)CCC(=O)Nc1cc(OC)nc(OC)n1 | -8% (inactive)
60 | CCOC(=O)Cc1c(C)c2ccc(N(CC)CC)cc2oc1=O | -21.9% (inactive)
61 | O=C(CSc1nc2cc(Cl)ccc2s1)NC(=O)NCc1ccco1 | -8.3% (inactive)
62 | COc1ccc(C2=Nn3c(nnc3-c3ccccn3)SC2)cc1OC | -4.6% (inactive)
63 | c1ccc(Cn2nnnc2CN2CCN(Cc3ccc4c(c3)OCO4)CC2)cc1 | -0.4% (inactive)
64 | Clc1ccc(-c2nnc(-c3ccccc3Cl)o2)cc1 | 13.7% (inactive)
65 | CCOC(=O)C1CCCN(c2nc3ccccc3nc2C(C#N)C(=O)OCCOC)C1 (stereo unspecified) | 53.1% (active)
66 | CC(=O)C1=C(C)NC(SCC(=O)c2ccc(Cl)cc2)=C(C#N)C1c1ccco1 (stereo unspecified) | 50.5% (active)
67 | FC(F)(F)c1ccc(N2CCN(c3ncnc4c3nnn4Cc3ccccc3)CC2)nc1 | 55.5% (active)
68 | CCCNc1cc(=O)n(C)c(=O)n1C | 9.9% (inactive)
69 | CC(=O)Nc1ccc(S(=O)(=O)c2ccc(N)cc2)cc1 | -14.7% (inactive)
70 | CC(O)C(O)C(O)C(O)C1NCCS1 (stereo unspecified) | 5.8% (inactive)
71 | O=C(Nc1ccccc1C(=O)N1CCOCC1)c1ccco1 | 3.4% (inactive)
72 | COc1ccc(N2CCN(C(=O)c3cn(C)c(=O)c4c3c3ccccc3n4C)CC2)cc1 | 10.6% (inactive)

Row | Compound | cytotoxicity
73 | O=C(c1ccc(COc2ccc(Cl)cc2)o1)N1CCN(Cc2ccc3c(c2)OCO3)CC1 | 94.8% (active)
74 | O=C(O)CCN1Cc2ccccc2C1=O | -5.5% (inactive)
75 | Cc1ccc(NC(=O)CCn2c(=O)oc3ccccc32)c(C)c1 | -9.2% (inactive)
76 | O=C(Nc1nc2c(s1)CCCC2)c1cc2n(n1)C(C(F)(F)F)CC(C1CC1)N2 (stereo unspecified) | 52.5% (active)
77 | Cc1ccc(NC(=O)CCNS(=O)(=O)c2ccc3c(c2)oc(=O)n3C)cc1 | -10.2% (inactive)
78 | NC(=O)C1CCCN(Cc2ccc(Cl)cc2)C1 (stereo unspecified) | -10.3% (inactive)
79 | COCCCN1C(=O)c2[nH]nc(-c3ccccc3O)c2C1c1cccc(Cl)c1 (stereo unspecified) | 18.6% (inactive)
80 | O=C(C1=C(O)C(=O)N(CCN2CCOCC2)C1c1ccccc1)c1cccs1 (stereo unspecified) | -12.1% (inactive)
81 | COc1cccc2sc(Nc3nnc(-c4cccs4)o3)nc12 | 59.6% (active)
82 | CCOC(=O)c1[nH]c2ccc(F)cc2c1NC(=O)CN1CCc2cc(OC)c(OC)cc2C1 | -3.4% (inactive)
83 | CCOC(=O)N1CCC(NC(=O)Cn2c3c(c(-c4ccccc4Cl)cc2=O)CCC3)CC1 | 4.9% (inactive)
84 | COc1ccc(C2CC(=O)c3c([nH]c(C(=O)OC(C)C)c3C)C2)cc1OC (stereo unspecified) | -16.2% (inactive)
85 | C/C(=N\O)C(=O)C(CN1CCCCC1)CN1CCCCC1 | -6.8% (inactive)
86 | CSc1cccc(NC(=O)CSc2nc3ccccc3o2)c1 | -18.9% (inactive)
87 | CCCc1nc(SCC(=O)N2CCN(c3ccccc3)CC2)c2c(=O)n(C)c(=O)n(C)c2n1 | 0.7% (inactive)
88 | COc1ccc(N2C(=O)C(CC(=O)Nc3ccccc3)N(Cc3ccc4c(c3)OCO4)C2=O)cc1 (stereo unspecified) | -9% (inactive)
89 | Nc1nc2nonc2nc1N1CCCCC1 | -2.7% (inactive)
90 | CCSc1nnc([C@@H]2CCCN2C(=O)OC(C)(C)C)o1 | -8.4% (inactive)
91 | COC(=O)C1=C(N)OC2=C(C(=O)CC(C)(C)C2)C1c1ccoc1 (stereo unspecified) | -4% (inactive)
92 | COCCSc1ccccc1C(=O)Nc1cc(C)on1 | 85.8% (active)
93 | CCOC(=O)C1=C(C)NC(SCC(=O)Nc2cc(C)on2)=C(C#N)C1c1cccs1 (stereo unspecified) | 32.3% (inactive)
94 | Cn1c(SCC(=O)N2CCN(c3ccccc3)CC2)nnc1-c1cc2ccccc2o1 | 10.4% (inactive)
95 | COc1cccc(N(CC(=O)NC(C)(C)C)C(=O)C2CSC(=O)C2)c1 (stereo unspecified) | -24.1% (inactive)
96 | Fc1ccc2[nH]c3c(N4CCN(Cc5ccc6c(c5)OCO6)CC4)ncnc3c2c1 | 95.1% (active)
